Screens deposited in PubChem by several laboratories.
FadD28 FP inh: M. tuberculosis FadD28 bisubstrate binding inhibition; FadD28 bisubstrate probe binding, fluorescence polarization; 360,000 tested, 0.22% active; inhibition, % at 12.5 µM; AID 588549; in the data active = inhibition above about 8.5%, passing the limit was not always enough; inconclusive = no clear call, values can overlap the other calls
Mtb FBA inh: Mtb fructose-bisphosphate aldolase inhibition | purified M. tuberculosis FBA, fluorescence read-out | AID 588726 | inhibition, % at 1 µM | 360,000 tested, 2.3% active | P9WQA3; in the data active = inhibition above about 27%;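 note: 0% = vehicle and 100% = reference inhibitor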
Target sequence (P9WQA3 whole entry, looked up): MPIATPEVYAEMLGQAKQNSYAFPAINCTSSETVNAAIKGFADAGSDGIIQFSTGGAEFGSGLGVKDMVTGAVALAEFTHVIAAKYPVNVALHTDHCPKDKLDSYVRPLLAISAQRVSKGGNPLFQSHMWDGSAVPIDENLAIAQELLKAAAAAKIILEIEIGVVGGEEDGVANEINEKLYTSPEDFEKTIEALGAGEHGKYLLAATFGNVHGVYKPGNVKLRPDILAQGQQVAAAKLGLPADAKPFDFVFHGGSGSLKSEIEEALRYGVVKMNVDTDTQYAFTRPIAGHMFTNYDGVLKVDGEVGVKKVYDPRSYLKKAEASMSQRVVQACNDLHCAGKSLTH
Mtb BioA inh: BioA (M. tuberculosis) enzyme inhibition; 360,000 tested, 0.096% active; inhibition, % at 9.99 µM; AID 602481; purified M. tuberculosis BioA enzyme, plate reader; in the data active = inhibition above about 40%; inconclusive = no clear call, values can overlap the other calls
GDH-TPI inh: counter-screen for M. tuberculosis FBA inhibitors: GDH-TPI coupled enzymes; GDH-TPI coupled enzyme counterscreen, NADH absorbance; inhibition, % at 4.8 µM; 360,000 tested, 1.2% active; AID 588335; in the data active = inhibition above about 30%;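 note: 0% = DMSO wells and 100% = wells lacking the enzyme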
Rv3671c protease: inhibitors of M. tuberculosis serine protease Rv3671c. P9WHR9. inhibition, % at 5.96 µM. AID 2606. 320,000 tested, 0.048% active; in the data active = inhibition above about 38%;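 note: extracellular domain of Rv3671c used as enzyme; 0% = enzyme with DMSO and 100% = no enzyme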
The depositor's hits bear a star; ? = inconclusive; nt = not tested or not shown; + = active, no number. Sampled rows, rich in hits. Any-hit rate of the full collection: about 3%.

SMILES | FadD28 FP inh | Mtb FBA inh | Mtb BioA inh | GDH-TPI inh | Rv3671c protease
C=CCN1C(=O)[C@]2(c3ccccc31)C1CCCC=C1C(C#N)=C(N)C2(C#N)C#N (stereo partly specified) | -3 | -2 | -1 | 12 | -6
COc1ccc(C(=O)C2CCCN(Cc3ccc4nonc4c3)C2)cc1OC (stereo unspecified) | -9 | -7 | 4 | 11 | 0
CCCN1C[C@H](C)[C@@H](OC)CN(C)C(=O)c2ccc(NC(=O)Nc3c(C)noc3C)cc2OC[C@H]1C | nt | nt | 1 | nt | nt
CCNc1nc(C)cc(COC)c1C#N | 0 | 127* | -1 | 19 | -2
CCc1cccc2c(C(=O)CN3C(=O)NC4(CCc5ccccc54)C3=O)c[nH]c12 (stereo unspecified) | 33* | 0 | 0 | -9 | -8
Nc1cc(C(=O)O)c(Oc2ccc(Cl)cc2Cl)cc1C(=O)O | -2 | + | nt | -1 | -9
Cc1cc(C(=O)N/N=C/c2ccc([N+](=O)[O-])cc2)c2ccccc2n1 | 0 | -5 | -2 | 51* | -1
Nc1n[nH]c(N)c1N=Nc1ccccc1F | 1 | 1 | -1 | 38* | 5
CN(C)c1ncc(S(=O)(=O)c2ccccc2)c(N)n1 | -1 | 1 | -1 | 8 | -6
Cc1ccc(S(=O)(=O)N(C)C)cc1NC(=S)NC12CC3CC(CC(C3)C1)C2 | 1 | + | nt | 2 | nt
CCN(CC)S(=O)(=O)c1ccc(N/N=C/c2ccc(O)cc2O)nc1 | 2 | -2 | nt | 40* | 11
CCCCc1nc(C(N)=O)c2[nH]c(=O)n(-c3ccccc3F)c2n1 | -4 | 136* | -2 | 5 | -1
C/C(=N\N=C(/N)SC1CC(=O)N(c2cccc(Cl)c2)C1=O)c1cccs1 (stereo unspecified) | -4 | -5 | 4 | 40* | -32
CCN1CCN(c2oc(-c3ccco3)nc2C#N)CC1 | -4 | 18 | 0 | 10 | 0
CN1[C@H](C(=O)NCc2ccncc2)[C@@H](CO)[C@@H]2Cn3c(ccc(-c4ccccc4F)c3=O)[C@@H]21 | nt | nt | 4 | nt | nt
COC(=O)c1ccccc1NC(=O)c1cnc2sccn2c1=O | -3 | -2 | -1 | 18 | 4
COc1cc2c(cc1OC)C(CCc1ccccc1)=NCC2 | -1 | 158* | -1 | 24 | 2
Cc1ccccc1Cc1c(C)nc2c(C(=O)NCc3ccco3)cnn2c1C | -4 | 48* | 34 | 6 | -7
FC(F)(F)c1cnc(Sc2nc3nccc(-c4ccc(Cl)cc4)n3n2)c(Cl)c1 | -3 | 2 | 5 | -4 | -4
CCOc1ccc(-n2c(SCC(N)=O)nc3sc4c(c3c2=O)CCN(C)C4)cc1 | -4 | 4 | 5 | 32* | -1
COc1ccc(/C=C2\N=C(c3ccc(C)cc3)OC2=O)cc1 | 0 | 0 | 0 | 7 | 5
C[C@H]1CN([C@@H](C)CO)C(=O)Cc2cc(NC(=O)NC3CCCCC3)ccc2O[C@H]1CN(C)S(=O)(=O)c1ccc(Cl)cc1 | nt | nt | -3 | nt | nt
Cc1nn(-c2ccc(Cl)cc2)c(Cl)c1/C=N/NC(=O)c1ccc(NS(=O)(=O)c2cccs2)cc1 | -2 | -3 | -1 | 32* | -156
Cc1[nH]c2c(C)cccc2c1CC(=O)O | -2 | -7 | 0 | -6 | 1
Cc1cc(C(=O)Nc2cccc3c2O[C@H](CN(C)S(=O)(=O)c2cn(C)cn2)[C@H](C)CN([C@H](C)CO)C3=O)n(C)n1 | nt | nt | -6 | nt | nt
SMILES | FadD28 FP inh | Mtb FBA inh | Mtb BioA inh | GDH-TPI inh | Rv3671c protease
COC(=O)C[C@@H]1CC[C@@H](NC(=O)Nc2ccc(C(F)(F)F)cc2)[C@@H](CO)O1 | nt | nt | -1 | nt | nt
CCc1ccc(OCC(=O)NCc2ccco2)c(Br)c1 | -2 | 0 | -2 | 14 | -1
CC(C)NC(=O)N[C@@H]1CC[C@@H](CC(=O)NCCCN(C)C)O[C@H]1CO | nt | nt | -1 | nt | nt
Cn1c(-c2ccc[nH]c2=O)nc2cc(Cl)ccc21 | -4 | 137* | -3 | 2 | 0
Cn1c(=O)c2cc(NC(=O)Nc3ccccc3)ccc2n1Cc1ccccc1 | 2 | 142* | 10 | 4 | nt
O=C(O)c1ccccc1-c1ccccc1C(=O)Nc1ccc(-c2nc3cc(Cl)ccc3o2)cc1 | -5 | 25 | nt | 30 | -19
Cc1nn(-c2ccccc2)c2nc(N)c(C(N)=O)cc12 | -2 | 71* | 0 | 20 | 3
CC(=O)C1C2c3ccccc3OC1(C)N=c1s/c(=C/c3cn(C)nc3C)c(=O)n12 (stereo unspecified) | -1 | 1 | nt | 36* | 11
NS(=O)(=O)c1ccc(-c2ccc(C=O)o2)cc1 | 1 | 5 | nt | 34* | 1
CC1(C)Cc2c(c(N3CCOCC3)nc3sc4c(NCCN)ncnc4c23)CO1 | -2 | 12 | nt | 47* | nt
